Assay: inhibition of PEG-3 promoter-driven reporter – cell-based, HeLa, luciferase, CREF/GAPDH counter-screen panel, dose response (AID 624167)
Settings: CREF/GAPDH counter-screens; run 2, dose range 1, at 100 µM (top of the series)

Row | SMILES | inhibition [%]
1 | CN(C)c1ccc(C=c2c3ccccc3n3c2cc(-c2ccccc2)[n+]3C)cc1 | 100
2 | Cc1nc(C)c(C(=O)N/N=C/c2cc(Br)ccc2O)s1 | 6.13
3 | CN=c1sc2c(n1C)C(=O)c1ccccc1C2=O | 87.2
4 | O=C(N/N=C/c1c(O)ccc2ccccc12)c1ccc(CO)nc1 | 3.42
5 | Cc1oc(-c2ccc3c(c2)OCCO3)cc1C(=O)O | 97.9
6 | O=[N+]([O-])c1ccc(S(=O)(=O)c2ccccc2)nc1 | 94.5
7 | Cc1ccsc1/C=N/Nc1cccc(C(=O)O)c1 | 96.5
8 | O=C(CNC(=O)C(c1ccccc1)c1ccccc1)N/N=C/c1ccc(O)cc1O | 22.3
9 | CCCCCCCn1c(=N)n(CC(=O)c2ccco2)c2ccccc21 | 90.6
10 | O=C(N/N=C/c1cc([N+](=O)[O-])ccc1O)c1ccc(COc2ccc3c(c2)CCC3)o1 | -2.8
11 | COc1ccc(N(C(=O)CCl)C(C(=O)NC2CCCCC2)c2cccnc2)cc1 (stereo not drawn) | 82.8
12 | CC1=CC2C(C(O)CC3(C)C2CC(C)C32OCOC23COCO3)C2(C)C/C(=C\O)C(=O)C=C12 (stereo not drawn) | 100
13 | CC(C)CC1C(=O)N(Cc2cn(Cc3ccco3)nn2)CCS(=O)(=O)N1Cc1ccc(-c2ccc(F)cc2)cc1 (stereo not drawn) | 54.7
14 | CCN(CC)S(=O)(=O)c1cccc(C(=O)N/N=C(\C)c2ccc(O)cc2O)c1 | -50.5
15 | CC(=O)NC(c1ccc(Cl)cc1Cl)c1ccc2cccnc2c1O (stereo not drawn) | 61.7
16 | COc1ccc(C(NC(C)=O)c2ccc3cccnc3c2O)c(OC)c1 (stereo not drawn) | 0.125
17 | Cc1ccc(/C=C2\SC(=S)N(CCCC(=O)Nc3ccccn3)C2=O)cc1 | 76.5

Row | SMILES | inhibition [%]
18 | Cc1cc(Br)ccc1NC(=O)CNC(=O)Cn1ncc(Cl)c(Cl)c1=O | 98.9
19 | N=c1n(CC(=O)c2ccc([N+](=O)[O-])cc2)c2ccccc2n1Cc1ccc(Cl)cc1 | 90.8
20 | Cc1cc(C)c2sc(NNC(=O)c3ccc(S(=O)(=O)N4CCc5ccccc5C4)cc3)nc2c1 | 62
21 | COc1ccc(/C=C2\SC(=S)N(CCCC(=O)NNC(=O)c3ccccc3O)C2=O)cc1 | 72.3
22 | COCCCNC(=O)c1ccc(Cn2c(=O)c3ccccc3n(Cc3ccccc3C#N)c2=O)cc1 | 25.1
23 | O=C(CCl)N1c2ccccc2Sc2ccc3ccccc3c21 | 100
24 | C(=N\Nc1ccc2ccccc2n1)/c1ccc2c(c1)OCCO2 | 92
25 | O=c1cnnc(N/N=C/c2ccccn2)[nH]1 | 9.22
26 | O=c1c2ccccc2sc2nc(CCl)nn12 | 99.3
27 | CCCCC(=O)NC(c1ccccc1OC)c1ccc2cccnc2c1O (stereo not drawn) | 50.9
28 | CC(=O)c1ccc(-c2cnc3c(NC=O)cc(-c4ccccc4Oc4ccccc4)cn23)cc1 | 40
29 | O=C(NNC(=O)c1cccnc1SCc1cccc([N+](=O)[O-])c1)c1ccccn1 | -38.1
30 | COC1CC(C)C(OC)c2cc(O)cc(c2O)NC(=O)C(C)=CC=CC(C)C(OC(N)=O)C(C)=CC(C)C1OC (stereo not drawn) | 84.8
31 | CCCCC(=O)NC(c1ccccc1)c1ccc2cccnc2c1O (stereo not drawn) | 45.2
32 | CCCC(=O)NC(c1ccccc1)c1ccc2cccnc2c1O (stereo not drawn) | 39.4
33 | COc1cc(OC)c2cc(C(=O)N/N=C/c3ccccc3O)[nH]c2c1 | 73.3
